# Compound activity: PubChem BioAssay, several laboratories
# The list is not random: actives were taken first. Their share in the collection is about 3.6%.
# Wnt bcat act: activators of Wnt/beta-catenin signaling; activation, % at 9.35 µM; actives 1.2% (n = 300,000); Wnt/beta-catenin reporter cell assay, activator, plate reader; in the data active = activation above about 30%, passing the limit was not always enough; inconclusive = no clear call, values can overlap the other calls
# MITF act: increases MITF-driven TRPM1 promoter luciferase signal; actives 0.75% (n = 300,000); SK-MEL-5 TRPM1-promoter luciferase, 24 h; % of positive control, neutral wells = 0; AID 588334; activation, % at 12.5 µM;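 active = mean activation of at least 80% with every replicate also reaching 80%; inconclusive = mean reaches 80% but some replicate falls short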
# esBAF inh: blocks esBAF chromatin remodeling in mouse ES cells | Bmi1-luciferase knock-in reporter, 24 h; 100% = twice the neutral-well signal | actives 2% (n = 350,000) | reporter increase, % at 12.5 µM; in the data active = activation above about 40%; inconclusive = no clear call, values can overlap the other calls;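 note: a rise in the Bmi1 reporter signal indicates esBAF inhibition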
# A3A deaminase: blocks human APOBEC3A ssDNA deamination | recombinant A3A, FAM/TAMRA ssDNA deamination fluorescence | actives 0.41% (n = 330,000) | P31941 | inhibition, % at 20 µM;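 active = at least 40% inhibition at 20 µM here, with at most 30% in a related deaminase screen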
# A3G deaminase: inhibitors of human APOBEC3G DNA deaminase | recombinant A3G, ssDNA deamination FAM/TAMRA fluorescence | inhibition, % at 20 µM | actives 0.28% (n = 330,000);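 active = inhibition of at least 40% at 20 µM, with no more than 30% in the related APOBEC3A deaminase screen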
# PHOSPHO1 inh: PHOSPHO1 (human) inhibition; Q8TCT1; recombinant PHOSPHO1, absorbance phosphatase assay; inhibition, % at 13.3 µM; actives 1.1% (n = 290,000); AID 1565; in the data active = inhibition above about 60%
# Target sequence (Q8TCT1 whole entry, looked up): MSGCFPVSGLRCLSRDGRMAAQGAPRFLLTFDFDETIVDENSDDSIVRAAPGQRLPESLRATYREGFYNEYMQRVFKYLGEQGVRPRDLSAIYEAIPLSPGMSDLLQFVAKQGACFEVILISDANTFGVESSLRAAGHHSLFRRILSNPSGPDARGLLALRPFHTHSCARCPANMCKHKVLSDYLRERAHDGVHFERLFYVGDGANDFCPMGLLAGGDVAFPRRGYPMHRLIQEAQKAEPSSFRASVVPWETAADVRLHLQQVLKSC
# Hits are given with their value; - = inactive; ? = inconclusive; . = no result given.
SMILES,Wnt bcat act,MITF act,esBAF inh,A3A deaminase,A3G deaminase,PHOSPHO1 inh
O=c1oc2ccccc2cc1-c1csc(NN=C2CCCCC2)n1,.,-,66.4,-,-,-
N#C/C(=C\c1ccc([N+](=O)[O-])cc1)c1ccccn1,39.5,-,.,-,-,-
Cc1noc(C)c1NC(=O)N(C)C[C@H]1OCCCC[C@H](C)Oc2ccc(NC(=O)CCC(F)(F)F)cc2C(=O)N([C@@H](C)CO)C[C@H]1C,.,.,-,.,.,.
C=CCn1c(=O)c(C(=O)Nc2ccc(C)cc2)c(O)c2ccccc21,-,.,67.3,-,-,-
CC1=NN(C(N)=S)C(=O)C1N=Nc1cccc(C(=O)O)c1 (stereo not drawn),-,.,-,-,-,-
CCOC(=O)c1nn(-c2ccc(Cl)cc2)cc1O,?,101,65,-,-,-
C[C@@H]1CN([C@H](C)CO)C(=O)c2cccc(NC(=O)c3nc4ccccc4s3)c2O[C@H]1CN(C)C(=O)Nc1ccc2c(c1)OCO2,.,.,-,.,.,.
C/C(NC(=O)c1cccc(F)c1)=C1/C(=O)C[C@@H]2[C@H]1C2(C)C,.,109,65,-,-,-
O=C(C[C@@H]1CC[C@H]2[C@@H](COC[C@@H](O)CN2S(=O)(=O)c2cccc(F)c2)O1)Nc1ccccc1,.,.,-,.,.,.
CCOC(=O)N/N=C\C=C\c1ccc2c(c1)OCO2,49.7,-,.,-,-,-
CNC(=O)c1ccsc1NC(=O)c1sc2ccccc2c1Cl,?,-,42.8,-,-,-
O=C(COc1ccc(Br)cc1Cl)c1ccc[nH]1,-,102,74,-,-,-
O=C(NNC(=S)NC(=O)c1cccnc1)c1ccc(F)cc1,-,-,-,-,-,85
c1cc(C2OCCN2CC2COC3(CCCC3)O2)ccn1 (stereo not drawn),.,-,-,-,-,-
CC(=O)c1ccc(OCc2cc(C(=O)NC3CCCCC3)no2)cc1,32,103,.,-,-,-
COc1ccc(S(=O)(=O)N2CCOCC2)cc1C(=O)Nc1ccc2c(c1)OCO2,-,-,-,-,-,-
O=C(NCC[C@H]1CC[C@H](NC(=O)C2CCCCC2)[C@H](CO)O1)Nc1ccc(Cl)cc1,.,.,-,.,.,.
N#Cc1ccc(-c2ccc3c(c2)[C@H]2[C@H](CCN2C(=O)C2CC2)[C@@H](CO)N3)cc1,.,.,-,.,.,.
CCn1c(=O)c(C(=O)NCc2ccc(Cl)cc2)c(O)c2ccccc21,43.1,.,-,-,-,-
CCCn1ncc2c(Nc3ccc(C)c(C)c3)ncnc21,-,98,67,-,-,-
C[C@@H]1CN([C@H](C)CO)C(=O)c2cc(C3=CCCC3)cnc2O[C@H]1CN(C)C(=O)Nc1ccccc1,.,.,-,.,.,.
COc1cc(OC)c2c(c1)O/C(=C\c1ccccc1)C2=O,-,.,58.3,-,-,.
CCOC(=O)c1csc(Nc2nc3ccc(F)cc3s2)n1,38.7,-,.,-,-,-
O=C(CNCc1ccccc1Cl)Nc1ccc2c(c1)OCCO2,-,?,52,-,-,-
CNc1ccc(/C=C2\COc3ccccc3C2=O)cc1[N+](=O)[O-],.,-,49,-,-,-
SMILES,Wnt bcat act,MITF act,esBAF inh,A3A deaminase,A3G deaminase,PHOSPHO1 inh
Cc1cc(=O)n2[nH]cc(-c3ccccc3)c2n1,-,-,-,-,-,-
C[C@H](CO)N1C[C@H](C)[C@@H](CN(C)Cc2ccc3c(c2)OCO3)Oc2ccc(NC(=O)CCN3CCOCC3)cc2CC1=O,.,.,-,.,.,.
C[C@@H](NC(=O)C[C@@H]1CC[C@@H]2[C@H](COC[C@H](O)CN2Cc2cc(F)ccc2F)O1)c1ccccc1,.,.,-,.,.,.
Cc1cc(Cl)ccc1OCC(=O)N1CCN(c2ncccn2)CC1,-,-,.,-,-,-
Cc1cc(O)c(/C=N/Nc2ccc(Cl)cc2)c(=O)o1,.,-,.,-,-,-
Cc1ccc(Cn2cc(/C=N/Nc3ccc([N+](=O)[O-])cn3)c3ccccc32)cc1,-,-,44.8,-,-,-
Cc1ccc2nc(NC(=O)c3ccc(Cl)s3)sc2c1,?,-,-,-,-,-
COc1ccc(C(=O)N2C[C@@H]3[C@H](c4ccccc42)[C@H](CO)N3C(=O)Cc2ccccn2)cc1,.,.,-,.,.,.
COCC(=O)N(C)C[C@@H]1Oc2ncc(C#Cc3ccc(F)cc3)cc2C(=O)N([C@H](C)CO)C[C@@H]1C,.,.,-,.,.,.
Cc1ccc(Nc2nc(N)nc(CSC(=S)N3CCOCC3)n2)cc1,.,.,-,-,-,-
COc1ccc(/C=N/Nc2ccccc2C(=O)O)cc1Cn1cc([N+](=O)[O-])cn1,-,-,48,-,-,60
CC(/C=N/NC(=O)c1ccccc1F)=C\c1ccccc1,-,99,-,-,-,-
COCC(=O)N[C@H]1C=C[C@@H](CC(=O)NCc2ccccc2OC)O[C@H]1CO,.,.,-,.,.,.
